# From publication PMC5540273 (PLoS ONE, 2017)
# pKd: −log10 of the molar value.
# 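Further: kd values determined as follow-up on hits from a single-replicate KINOMEscan panel screen.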
smiles,measurement,setting,value
CC(C)(C)c1ccc(C(=O)Nc2cn3cc(-c4cccnc4)ccc3n2)cc1,pKd,CLK1,6.55
CS(=O)(=O)c1ccc(-c2nc3n(c2-c2ccncc2)CCC3)cc1 [SKF-105942],pKd,CSK,< 5.00
CCn1c(-c2cccnc2O)nc2cnccc21 [SB-736715],pKd,CSNK1A1L,< 5.00
CN(C)CCN(C)C(=O)c1cc(-c2ccncc2)c(-c2ccc(Cl)c(O)c2)o1.Cl.Cl [SB-710397],pKd,CSNK1D,6.66
CSc1nn2c(=O)cc(N3CCOCC3)nc2n1Cc1cccc(C(F)(F)F)c1C [GSK2363608],pKd,CSNK1G1,< 5.00
